The source of these data is PubChem BioAssay (NCATS).

“And” between values parts separate entries of the source, which are not always exact repeats. Identical values can stand only once. Inconclusive results are not listed. The source made the active and inactive calls. Unless noted, the rule behind the calls is not given here.

A short description of test [1]: qHTS profiling of the MIPE4 collection as inhibitors of Plasmodium falciparum (3D7) proliferation (AID 743344).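 Note: scaled between DMSO vehicle wells and 0.29 µM artemisinin as full inhibition.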 The conditions noted are these: P. falciparum 3D7 in erythrocytes, SYBR Green DNA fluorescence, 72 h; at 28.5 µM unless noted. In short, it runs like this:
(§1)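 Parasite DNA was quantified by SYBR Green I fluorescence (ex 485, em 535 nm) after overnight lysis in saponin/Triton buffer at room temperature. Cultures at 0.3% parasitemia and 2.5% hematocrit were first exposed to compound for 72 h at 37 C; signals were normalised to artemisinin (0.29 uM) and vehicle wells.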

The nature of test [2]: qHTS profiling of the MIPE4 collection as inhibitors of Plasmodium falciparum (DD2) proliferation (AID 743345). The conditions noted are these: P. falciparum Dd2 in erythrocytes, SYBR Green DNA, 72 h; at 28.5 µM unless noted. In outline:
as §1

A short description of test [3]: qHTS profiling of the MIPE4 collection as inhibitors of Plasmodium falciparum (DD2) proliferation (Rep 2) (AID 743346). The settings on record: P. falciparum Dd2 in erythrocytes, SYBR Green DNA, 72 h; at 28.5 µM unless noted. In outline: as §1
The nature of test [4]: qHTS profiling of the MIPE4 collection as inhibitors of Plasmodium falciparum (HB3) proliferation (AID 743347).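 Note: plate controls were DMSO vehicle wells for no effect and artemisinin wells for full effect.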 The settings on record: P. falciparum HB3 in erythrocytes, SYBR Green DNA, 72 h; at 28.5 µM unless noted. In outline:
as §1

Test [5] is described as follows: High-throughput drug toxicity screening in the BPDCN cell line Gen2.2 (AID 1224824).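 Note: cells exposed to compounds for 48 h before reading.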 The settings on record: Gen2.2 BPDCN cells; at 45.8 µM (top of the series) unless noted. In outline:
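Gen2.2 cells, 500 per well in phenol red-free RPMI with 10% FBS, exposed to compounds 48 h at 37 C, 5% CO2; viability by CellTiter-Glo luminescence. Percent activity scaled to DMSO (100%) and 9.2 uM bortezomib final (0%).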

The nature of test [6]: High-throughput drug toxicity screening in the BPDCN cell line Cal-1 (AID 1224825). The conditions noted are these: Cal-1 BPDCN cell viability, qHTS; at 45.8 µM (top of the series) unless noted. In short, it runs like this:
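Viability of the BPDCN line Cal-1 is measured as ATP-based luminescence (CellTiter-Glo) following 48 h incubation with compounds. Percent activity uses DMSO-treated wells as 100% and 9.2 uM bortezomib as 0%.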

Test [7] can be described thus: qHTS assay for measurement of the activity of small molecule inhibitors on Zika virus induced Caspase-3 activity in human astrocytoma cells (AID 1224859; active = well fitted curve in the direction sought with a large enough effect; an effect the other way counts as inactive or inconclusive;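 note: plate controls were ZIKV-infected untreated cells for no effect and uninfected cells for full effect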). In short, it runs like this: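 In SNB-19 cells plated at 250 cells/well and grown 16-20 h, compounds were applied 1 h before ZIKV (2 FFU/cell). Six hours later caspase-3/7 luminescence was recorded.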
Test [8] is described as follows: qHTS profiling for inhibitors of Plasmodium falciparum (DD2) proliferation (AID 743323). The settings on record: lower = more inhibition; at 28.7 µM (top of the series). In outline:
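SYBR Green fluorescence (ex 485, em 535 nm) of lysed cultures gives parasite DNA content; wells normalized to artemisinin (0.29 uM) and DMSO controls. Infected red cells: 0.3% parasitemia, 2.5% hematocrit, 72 h, 37 C.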

The nature of test [9]: qHTS profiling for inhibitors of Plasmodium falciparum (HB3) proliferation (AID 743324; active = well fitted curve in the direction sought with a large enough effect; an effect the other way counts as inactive or inconclusive;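 note: 100% = DMSO vehicle wells and 0% = artemisinin-treated control wells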). The settings on record: Plasmodium falciparum HB3 blood-stage proliferation; at 28.7 µM (top of the series). In short, it runs like this:
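SYBR Green fluorescence (485 ex/535 em) of lysed cultures, incubated overnight at room temperature in the dark, quantifies parasite DNA. Infected erythrocytes at 0.3% parasitemia and 2.5% hematocrit were exposed 72 h; values normalized to DMSO and 0.29 uM artemisinin controls.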

Test [10] in a line: qHTS Assay for Identifying Gametocytocidal Compounds (AID 743244; active = well fitted curve in the direction sought with a large enough effect; an effect the other way counts as inactive or inconclusive;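 note: % is set by controls: 0 for no effect and ±100 for the full control effect; actives lower the fluorescent signal which means gametocytes are killed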). The settings on record: P. falciparum 3D7 stage III-V gametocytes, alamarBlue, 72 h; max response: stronger effect = lower value. In outline: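 Late gametocytes (III–V), P. falciparum 3D7; 72 h drug, then 24 h alamarBlue; resazurin reduction read by fluorescence.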

As for `O=C1c2c(O)cc(O)cc2O[C@H](c2cc(O)c(O)c(O)c2)[C@H]1O`, the parasite growth, % of DMSO control in [1] was found to be 85.4%. The same compound gave a parasite growth remaining, % of DMSO control (lower = more inhibition) in [2] of 85.1%. The parasite growth, % of control (lower = inhibition) in test [3] came out at 78.7%. The compound further showed a growth, % of control in [4] of 102%. In test [5], the cell viability, % of control (lower = more cytotoxic) amounted to 112%. For the same compound, the viability (% of control) in test [6] amounted to 123%. The Potency result in test [7] was “inactive”.

Compound `Clc1ccc(CCC(Cn2ccnc2)Sc2c(Cl)cccc2Cl)cc1` (configuration not stated) registered a parasite growth, % of DMSO control in [1] of 5.77%. This compound also yielded a parasite growth remaining, % of DMSO control (lower = more inhibition) in [2] of 6.42%. The parasite growth, % of control (lower = inhibition) in [3] was 10.3%. The compound also yielded a growth, % of control in test [4] of 3.43%. Moreover, the cell viability, % of control (lower = more cytotoxic) in test [5] stood at 177%. Also, the viability (% of control) in test [6] turned out to be 67.7%.

Compound `CC=CC[C@@H](C)C(=O)[C@H]1C(=O)N[C@@H](C(C)C)C(=O)N(C)CC(=O)N(C)[C@@H](CC(C)C)C(=O)N[C@@H](C(C)C)C(=O)N(C)[C@@H](CC(C)C)C(=O)N[C@@H](C)C(=O)N[C@H](C)C(=O)N(C)[C@@H](CC(C)C)C(=O)N(C)[C@@H](CC(C)C)C(=O)N(C)[C@@H](C(C)C)C(=O)N1C` came in with a parasite growth, % of DMSO control in test [1] of 90.9%. In addition, the parasite growth remaining, % of DMSO control (lower = more inhibition) in test [2] is 93.4%. Moreover, the parasite growth, % of control (lower = inhibition) in test [3] was determined as 107%. The same compound displayed a growth, % of control in test [4] of 103%. Besides, the cell viability, % of control (lower = more cytotoxic) in test [5] is 62.3%. Besides, in [6], the viability (% of control) was 37%. In addition, the Potency result in test [7] was “inactive”.

`C[C@@H]1CCN(C(=O)CC#N)C[C@H]1N(C)c1ncnc2[nH]ccc12` came in with an activity, percent of control in test [8] of 90.1%. The compound also displayed a remaining proliferation (% of control), lower = more inhibition in [9] of 56.2%. The compound also registered a parasite growth, % of DMSO control in test [1] of 72.5%. This compound came in with a parasite growth remaining, % of DMSO control (lower = more inhibition) in test [2] of 96.3%. In addition, in test [3], the parasite growth, % of control (lower = inhibition) amounted to 93.5%. Moreover, the growth, % of control in test [4] worked out at 74.7%. The cell viability, % of control (lower = more cytotoxic) in test [5] came out at 52.4%. Besides, the viability (% of control) in [6] came out at 110%. The Potency entry in [7] is “inactive”.

Take `C[C@H](NC(=O)c1sccc1OCc1ccc(Cl)cc1)c1ccccc1`: the parasite growth, % of DMSO control in test [1] was 13.9%. In [2], this compound showed a parasite growth remaining, % of DMSO control (lower = more inhibition) of 14.8%. Moreover, the parasite growth, % of control (lower = inhibition) in test [3] is 10.7%. In test [4], the growth, % of control was determined as 3.82%. Also, in [5], the cell viability, % of control (lower = more cytotoxic) is 181%. Further, in [6], the viability (% of control) is 45.5%. In test [7], the Potency entry was “inactive”.

For the compound `Cc1ccc(C(=O)Nc2cccc(C(F)(F)F)c2)cc1Nc1nc(-c2cccnc2)nc2c1cnn2C`, the parasite growth, % of DMSO control in test [1] came out at 7.71%. In addition, in [2], the parasite growth remaining, % of DMSO control (lower = more inhibition) came out at 12%. The parasite growth, % of control (lower = inhibition) in test [3] came out at 27.1%. For the same compound, in test [5], the cell viability, % of control (lower = more cytotoxic) stood at 6.02%. Also, the viability (% of control) in test [6] was 3.12%. In addition, in [7], the Potency result was “inactive”.

As to `COc1cc2c(cc1OC)CN(CCc1ccc(NC(=O)c3cc(OC)c(OC)cc3NC(=O)c3cnc4ccccc4c3)cc1)CC2`, the parasite growth, % of DMSO control in [1] is 39.1%. Moreover, in [2], the parasite growth remaining, % of DMSO control (lower = more inhibition) was 83.6%. In addition, in [3], the parasite growth, % of control (lower = inhibition) came out at 83.4%. In [4], this compound returned a growth, % of control of 93.6%. Also, in test [5], the cell viability, % of control (lower = more cytotoxic) worked out at 115%. In addition, the viability (% of control) in test [6] was determined as 93.8%. The Potency entry in test [7] is “inactive”.

As to `CC(=O)Oc1cc2c(s1)CCN(C(C(=O)C1CC1)c1ccccc1F)C2` (configuration not stated), the max response in test [10] is 3.57% (inactive). The parasite growth, % of DMSO control in test [1] stood at 56.7%. In test [2], this compound displayed a parasite growth remaining, % of DMSO control (lower = more inhibition) of 95.5%. For the same compound, the parasite growth, % of control (lower = inhibition) in test [3] is 40.2%. Further, the growth, % of control in test [4] worked out at 57.5%. For the same compound, in test [5], the cell viability, % of control (lower = more cytotoxic) turned out to be 15.7%. Besides, the viability (% of control) in test [6] amounted to 18.3%. In [7], the Potency entry was “inactive”.

Consider `COc1ccc(C2Sc3ccccc3N(CCN(C)C)C(=O)C2OC(C)=O)cc1` (configuration not stated), for which, in [1], the parasite growth, % of DMSO control was 68.8% and 96.6%. For the same compound, in [2], the parasite growth remaining, % of DMSO control (lower = more inhibition) was 81% and 97.9%. In addition, in test [3], the parasite growth, % of control (lower = inhibition) was 33.4% and 89.9%. Further, the growth, % of control in [4] was 60.2% and 101%. In test [5], the cell viability, % of control (lower = more cytotoxic) was 150%. In addition, the viability (% of control) in [6] was determined as 90%. In test [7], the Potency result is “inactive”.

As to `NS(=O)(=O)c1cccc2c1C(=O)c1cccc(O)c1C2=O`, the parasite growth, % of DMSO control in test [1] turned out to be 4.48%. The compound also yielded a parasite growth remaining, % of DMSO control (lower = more inhibition) in [2] of 6.12%. The parasite growth, % of control (lower = inhibition) in test [3] was 4.4%. The same compound showed a growth, % of control in test [4] of 2.61%. In addition, in [5], the cell viability, % of control (lower = more cytotoxic) is 5.1%. In addition, the viability (% of control) in [6] worked out at 3.92%. Moreover, in test [7], the Potency result was “inactive”.

For the compound `COC(=O)C1=CO[C@@H](O)[C@@H]2C(CO)=CC[C@@H]12`, the parasite growth, % of DMSO control in [1] turned out to be 83%. This compound also gave a parasite growth remaining, % of DMSO control (lower = more inhibition) in test [2] of 85.9%. Moreover, the parasite growth, % of control (lower = inhibition) in test [3] came to 98.4%. Besides, in test [5], the cell viability, % of control (lower = more cytotoxic) came to 17.3%. The viability (% of control) in [6] amounted to 16.7%. Also, the Potency result in test [7] is “inactive”.
